Source: PubChem (National Center for Advancing Translational Sciences (NCATS))
Only some compounds are listed: those with a hit (about 18% of all), similar ones and a draw of the others.
PLK1 PBD block: inhibitors of human PLK1 polo-box domain binding | 2.8% of 360,000 active | Potency, µM, without a hit: max response, negative = inhibition, most hits filed as inhibitors | P53350 | AID 720504 | Plk1 PBD binding of FITC phosphopeptide, fluorescence polarization; further: series mostly up to about 57 µM; nearly all actives have a fitted effect of over 65% in size
VDR inh: blocks the human vitamin D receptor; P11473; VDR-SRC2-3 peptide fluorescence polarization, 2 h; Potency, µM, for the others: max response, negative = inhibition, actives largely listed as inhibitors; 0.93% of 400,000 active; AID 504847
Target sequence (P11473 whole entry, looked up): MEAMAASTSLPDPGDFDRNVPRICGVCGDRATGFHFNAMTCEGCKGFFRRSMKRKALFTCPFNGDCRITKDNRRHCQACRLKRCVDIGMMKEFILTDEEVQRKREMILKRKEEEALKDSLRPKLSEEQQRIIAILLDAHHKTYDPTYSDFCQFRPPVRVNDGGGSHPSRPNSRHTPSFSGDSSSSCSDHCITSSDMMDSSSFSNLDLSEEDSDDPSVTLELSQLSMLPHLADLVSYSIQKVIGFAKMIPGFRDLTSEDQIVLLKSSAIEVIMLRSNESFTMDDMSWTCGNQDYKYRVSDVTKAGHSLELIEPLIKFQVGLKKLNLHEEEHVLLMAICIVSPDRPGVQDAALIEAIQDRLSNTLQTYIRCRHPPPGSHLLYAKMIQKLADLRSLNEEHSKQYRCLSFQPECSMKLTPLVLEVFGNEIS
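The screen uses fluorescence polarization to detect compounds that interfere with recruitment of the SRC2-3 coactivator peptide to VDR; plates are read after 2 h at room temperature.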
DT40 TDP1 CPT: growth inhibition of DT40 Tdp1-/-;hTDP1 cells with camptothecin (screen for TDP1 inhibitors). Potency, µM (series often up to 46.2 µM), for inactives: top-dose activity change, negative = growth inhibition, most hits filed as inhibitors. 12% of 420,000 active. AID 686979. chicken DT40 Tdp1-/-;hTDP1 cells + 20 nM CPT, ATP luminescence, 48 h; further: nearly all actives have a fitted effect of over 55% in size
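Chicken DT40 Tdp1-/- cells stably complemented with human TDP1 were seeded at 400 cells/well in medium containing 20 nM camptothecin, exposed to pin-transferred compounds, and grown at 37 °C for at least 48 hr. Viability was read as ATP luminescence.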
TDP1 inh: blocks human tyrosyl-DNA phosphodiesterase 1; Q9NUW8; Potency, µM (doses to about 130 µM), inactives show top-dose activity change, negative = inhibition, most hits filed as inhibitors; recombinant TDP1, AlphaScreen DNA substrate cleavage; 0.28% of 350,000 active; AID 485290; further: nearly all actives have a fitted effect of over 40% in size
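AlphaScreen read-out: signal falls as enzyme removes the 3' tyrosine-FITC from a 5'-biotinylated DNA oligo (15 nM, 5 min, RT). Enzyme was E. coli-made recombinant Tdp1 at 1 nM, exposed to compound for 15 min beforehand; beads 10 ug/ml, 10 min.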
GCN5L2 inh: inhibitors of human GCN5L2 histone acetyltransferase; 0.21% of 390,000 active; Potency, µM (series often up to 58.9 µM), without a hit: at the highest dose activity change, negative = inhibition, most hits filed as inhibitors; AID 504327; GCN5L2 HAT assay, ThioGlo1 CoA-SH fluorescence; Q92830
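Enzyme at 20nM final was mixed with library compounds for 15 min at room temperature. Peptide H3(1-25) at 75uM, acetyl-CoA at 70uM and ThioGlo1 at 50uM were then added. Plates were read immediately and after 20 min (Ex340nm/Em540nm).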
TDP1 cell noCPT: qHTS for Inhibitors of human tyrosyl-DNA phosphodiesterase 1 (TDP1): qHTS in cells in absence of CPT. DT40 Tdp1-/- hTDP1 cells, no CPT, ATP luminescence, 48 h. Potency, µM (top dose mostly 46.2 µM), for the others: top-dose activity change, negative = growth inhibition, usual class: inhibitors. 15% of 420,000 active; further: nearly all actives have a fitted effect of over 55% in size
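Cells were dispensed at 400 per well, compounds added by pin tool, plates incubated ≥48 hr at 37 °C, then CellTiter-Glo added for 30 min at room temperature before luminescence reading. Line: DT40 Tdp1-/- complemented with hTDP1; camptothecin omitted.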
An asterisk follows results filed as active; ? = inconclusive; . = no result given; [ ] = remark or other dose. The call rests on the fitted dose curve; in most records, active means well fitted curve in the direction sought with a large enough effect; inconclusive means small, poorly fitted or top-dose-only effect, or another doubt; inactive means no such curve, though single readings can be large; an effect the other way counts as inactive or inconclusive. On the % scale 0 is the no-effect control and ±100 the full control effect; potency means the concentration at half of the fitted maximal effect.

SMILES	PLK1 PBD block	VDR inh	DT40 TDP1 CPT	TDP1 inh	GCN5L2 inh	TDP1 cell noCPT
CC(=O)Nc1ccccc1-c1nc2ccccc2n(CC(=O)Nc2ccc(C)c(Cl)c2)c1=O	.	12%	-8%	3%	0%	-3%
CC(C)c1ccc(-c2nnc(SCC(=O)NC3CC3)n2C)cc1	8%	4%	-25%	-4%	0%	7%
CCCCn1c(SCc2nc3ccccc3s2)nc2ccccc2c1=O	2%	-23%	21µM*	-4%	15%	8.2µM*
CC1=C(c2ccc(C)c(C)c2)S(=O)(=O)N=C1N1CCN(c2cccc(C(F)(F)F)c2)CC1	.	2%	0%	11%	-9%	-4%
COc1cccc(C(=O)Nc2cc(=O)n(C)c(=O)n2C)c1	-13%	4%	4%	.	-1%	-2%
Nc1c(Cl)c(Cl)nc(C(=O)OCC(=O)N2CCCC2=O)c1Cl	-14%	-24%	1%	.	-2%	-28%
COc1cccc2sc(N3CCN(C(=O)CCS(=O)(=O)c4ccc(F)cc4)CC3)nc12	.	8%	5.8µM*	5%	-4%	7.3µM*
CNc1ccc2c3c(cccc13)C(=O)N(C)C2=O	3µM*	15%	?	.	-11%	?
O=C(Nc1ccc2c(c1)OCCO2)C(=O)c1c[nH]c2ccccc12	-1%	29%	10µM*	4%	-9%	?
Cc1cc(C(=O)CN2C(=O)C(=O)N(C3CCCC3)C2=O)c(C)n1CCc1ccccc1	-4%	-9%	?	11%	-9%	?
COCc1ccc(C(=O)N2CCCC(Nc3ccc(C(C)C)cc3)C2)o1 (stereo unspecified)	3%	0%	?	8%	-1%	18µM*
COc1ccc(CNS(=O)(=O)c2ccc(F)c(C(=O)Nc3c(C)cc(C)cc3C)c2)cc1	.	11%	-16%	-3%	-2%	-28%
CN(C)CC1CCCCC1OC(=O)c1ccc(S(=O)(=O)N(C)c2ccccc2)cc1 (stereo unspecified)	-4%	6%	-16%	0%	3%	-18%
c1ccc([C@H]2CNCCN2CCc2cccc3ccccc23)cc1	0%	6%	?	0%	-6%	21µM*
CCOC(=O)c1c(C)c(-c2ccccc2)n(CC(=O)NC2CCCCC2)c1C	.	1%	1%	3%	1%	-10%
O=C(COc1ccc2ccccc2c1)Nc1ccc(Br)cc1C(=O)O	?	-9%	8%	4%	?	-13%
Cc1nn(-c2ccccc2)c(C)c1CC(=O)NCC1Cc2cc(-c3cncnc3)ccc2O1 (stereo unspecified)	.	.	7%[9.04 µM]	.	.	-9%
Clc1nc2ccccc2nc1Cl	.	.	.	16%	.	.
Cc1ccc(C(=O)Nc2nc3ccc(S(C)(=O)=O)cc3s2)o1	1%	-14%	10µM*	4%	-4%	12µM*
CCc1ccc(C2c3[nH]c4ccccc4c3CCN2C(=O)c2cc[n+]([O-])cc2)cc1 (stereo unspecified)	-4%	?	26µM*	-10%	-6%	16µM*
O=[N+]([O-])c1ccc(CSc2ncnc3c2ncn3[C@@H]2O[C@H](CO)[C@H](O)[C@H]2O)cc1	.	.	.	9%	.	.
CC(=O)/C(N=Nc1ccc(C(=O)O)cc1[N+](=O)[O-])=C(\C)O	-12%	15%	-1%	.	?	11%
CCOC(=O)C1CCN(c2nc3c(S(=O)(=O)c4ccccc4)nnn3c3ccsc23)CC1	.	11%	15µM*	3%	-8%	21µM*
O=C(C1=COCCO1)N1CCN(c2nc3ccc([N+](=O)[O-])cc3s2)CC1	-6%	-8%	9.2µM*	-6%	2%	5.2µM*
CC(C)(C)C(=O)Cn1ncc(Br)c(Br)c1=O	-21%	-5%	4.6µM*	5%	-6%	1.8µM*
SMILES	PLK1 PBD block	VDR inh	DT40 TDP1 CPT	TDP1 inh	GCN5L2 inh	TDP1 cell noCPT
COc1cccc(/C=N/NC(=O)c2ccc(=O)n(C)c2)c1OC	2%	-5%	21%	-2%	-10%	9%
O=C(Nc1ccc([N+](=O)[O-])cc1)N1CCN(C(=O)C2CCCO2)CC1 (stereo unspecified)	-6%	-13%	10%	1%	-3%	1%
CCc1ccc(NC(=O)C(=O)NCC(c2cccnc2)N2CCN(c3ccc(F)cc3)CC2)cc1 (stereo unspecified)	.	7%	?	1%	-6%	3.7µM*
COc1ccc(CCNC(=O)Cn2c(=O)n(-c3cc(OC)c(OC)c(OC)c3)c(=O)c3ccccc32)cc1OC	.	-1%	-3%	0%	-5%	2%
CNC(=S)N/N=C1\CC(c2ccccc2)Oc2ccccc21 (stereo unspecified)	-7%	-19%	5.2µM*	5%	-3%	2.6µM*
COc1cccc(-c2sc3ccc(OC)cc3c2-c2ccc(OCCN3CCOCC3)cc2)c1	3%	-6%	16µM*	5%	-17%	?
CN(C)CCC(O)(c1ccccc1)c1ccccc1Cl (stereo unspecified)	1%	-15%	4%	.	.	3%
CC1(C(=O)Nc2cccc3cccnc23)CCN1Cc1ccc(-c2ccccc2)o1 (stereo unspecified)	-24%	.	23µM*	.	.	18µM*
O=C(Cc1cccc(NC(=O)C2CCN(C(=O)CCc3ccccc3)CC2)c1)Nc1cccc(C(=O)N2CCOCC2)c1	-6%	-8%	15µM*	.	.	15µM*
CC(=O)n1c(Cl)c(NC(=O)CCl)c2ccccc21	-7%	-1%	10µM*	9%	0%	12µM*
CC(=O)Nc1ccc(-c2ccnc3c2CC(C(=O)NCc2ccco2)O3)cc1 (stereo unspecified)	-10%	.	0.18µM*	.	.	0.0065µM*
O=C(NCCc1csc(-c2ccc(C(F)(F)F)cc2)n1)c1ccc(F)c(F)c1	.	7%	.	3%	-14%	.
CCOC(=O)Cn1c(=O)oc2cc(S(=O)(=O)N3CCC(C(=O)OCC)CC3)ccc21	.	-11%	7%	-1%	-4%	3%
